# Measured values reported in the supplement of paper PMC12067926.
# Values without a mark were called inactive.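 Rule for the calls: active = growth AUC significantly below the DMSO wells by Dunnett test; inactive = the rest.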
# What was measured:
# Assay in all cases: relative growth (AUC of 72 h growth curve relative to DMSO control, dAUC) (ratio); higher = more growth (less inhibition), active = hit call of the paper
# Conditions in all cases: 20 µM
# [1] = tested on: Prolinoborus 1 (Prolinoborus fasciculus)
# Summary of the method: (§1)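 Whole sediment communities and bacterial isolates from Icelandic stream sediments and Silwood Park soil were brought to carrying capacity in Luria–Bertani medium. They were then diluted 1:100 into 96-well plates with each chemical at 20 µM in 1% DMSO, and A600 was recorded every hour for 72 h. The area under each growth curve, integrated by spline, was averaged across three biological replicates. This figure, divided by the mean of the DMSO controls, gives relative growth (dAUC).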
# [2] = tested on: Pseudomonas 1 (Pseudomonas baetica)
# Summary of the method: as §1
# [3] = tested on: Pseudomonas 2 (Pseudomonas vancouverensis)
# Summary of the method: as §1
# [4] = tested on: Pseudomonas 3 (Pseudomonas mandelii)
# Summary of the method: as §1
# [5] = tested on: Pseudomonas 4 (Pseudomonas peli)
# Summary of the method: as §1
# [6] = tested on: Pseudomonas 5 (Pseudomonas baetica)
# Summary of the method: as §1
# [7] = tested on: Pseudomonas 6 (Pseudomonas sp.)
# Summary of the method: as §1
# [8] = tested on: Rhizobium 1 (Rhizobium herbae)
# Summary of the method: as §1
# [9] = tested on: Serratia 1 (Serratia sp. 2015-2462-01)
# Summary of the method: as §1
# [10] = tested on: Sphingomonas 2 (Sphingomonas sp.)
# Summary of the method: as §1
SMILES,relative growth [1],relative growth [2],relative growth [3],relative growth [4],relative growth [5],relative growth [6],relative growth [7],relative growth [8],relative growth [9],relative growth [10]
Cc1cc(C(C#N)c2ccc(Cl)cc2)c(Cl)cc1NC(=O)c1cc(I)cc(I)c1O (stereo not given),0.673 (active),0.846,0.757 (active),0.822 (active),0.883,0.844 (active),0.857,0.478,0.825 (active),0.0325 (active)
CCC(CC)Nc1c([N+](=O)[O-])cc(C)c(C)c1[N+](=O)[O-],0.939,1.13,0.981,1.03,0.949,1.05,1.04,0.957,0.929,0.998
CCCCCCCCCCCCNC(=N)N,0.00813 (active),1.05,0.94,0.902,0.847 (active),0.904,0.922,0.00569 (active),0.00141 (active),0.00501 (active)
COP(=S)(OC)Oc1ccc(SC)c(C)c1,0.975,0.988,0.973,1.01,0.957,1.01,1.01,0.937,0.998,0.974
O=C1C=C(N(Cc2ccc(Cl)nc2)CC(F)F)CO1,0.95,1.15,0.993,1.06,0.993,0.988,1.06,0.978,0.962,0.914
CSc1nc(NC(C)C)nc(NC(C)C)n1,0.989,1.14,1.02,1.02,0.949,1.03,1.08,0.858,0.983,0.989
COC(=O)Nc1nc2ccccc2[nH]1,1.03,1.05,0.975,1,1.01,1.05,1.08,0.944,0.978,0.732
COC(=O)c1ccccc1S(=O)(=O)NC(=O)Nc1nc(C)nc(OC)n1,1.03,0.998,1.01,0.983,1.08,0.984,0.905,1.15,1.11,1.03
CC[C@H](C)[C@H]1O[C@]2(C=C[C@@H]1C)C[C@@H]1C[C@@H](C/C=C(\C)[C@@H](O[C@H]3C[C@H](OC)[C@@H](O[C@H]4C[C@H](OC)[C@@H](O)[C@H](C)O4)[C@H](C)O3)[C@@H](C)/C=C/C=C3\CO[C@@H]4[C@H](O)C(C)=C[C@@H](C(=O)O1)[C@]34O)O2.CO[C@H]1C[C@H](O[C@H]2[C@H](C)O[C@@H](O[C@@H]3/C(C)=C/C[C@@H]4C[C@@H](C[C@]5(C=C[C@H](C)[C@@H](C(C)C)O5)O4)OC(=O)[C@@H]4C=C(C)[C@@H](O)[C@H]5OC/C(=C\C=C\[C@@H]3C)[C@]54O)C[C@@H]2OC)O[C@@H](C)[C@@H]1O,0.894,1.05,1.01,1.03,1.02,1.13,1.04,0.807,0.958,0.717
COP(=S)(OC)SCN1C(=O)c2ccccc2C1=O,1.08,0.986,0.981,0.971,0.962,1.03,1.12,0.943,0.972,1.01
COCC(C)N(C(=O)CCl)c1c(C)csc1C (stereo not given),0.925,1.04,0.974,1,0.962,1.07,1.15,1.04,0.939,1.01
CNC(=O)ON=C(C)SC,0.938,0.876,0.956,0.999,0.946,1.02,0.936,1.06,0.936,0.978
O=C(NCCc1ncc(C(F)(F)F)cc1Cl)c1ccccc1C(F)(F)F,0.967,1.08,0.981,1.07,0.964,0.99,1.05,0.94,0.971,1.02
C[N+](C)(C)CCCl,0.959,1.07,1.03,1.01,1.04,1.02,1.07,0.998,0.962,1.02
N#Cc1cc(Br)c(O)c(Br)c1,0.996,1.06,1.02,1.09,0.964,1.05,1.12,0.751,0.998,1.06
CCCSP(=O)(OCC)Oc1ccc(Br)cc1Cl (stereo not given),1.01,1.12,1.08,1.1,0.975,1.01,1.04,0.931,0.955,1.09
CC1(C)[C@H](/C=C(\Cl)C(F)(F)F)[C@@H]1C(=O)OC(C#N)c1cccc(Oc2ccccc2)c1 (stereo not given in full),0.983,1.07,1.02,1.05,0.999,1.08,1.16,1.28,1.01,0.868
CCCCC(C#N)(Cn1cncn1)c1ccc(Cl)cc1 (stereo not given),0.947,0.939,0.943,0.993,0.927,0.963,0.907,0.958,0.973,0.96
CNC(=O)/C=C(\C)OP(=O)(OC)OC,0.971,1.05,0.988,1.03,0.964,0.96,0.989,1.09,0.937,0.926
CCC(=O)Nc1ccc(Cl)c(Cl)c1,0.951,1.04,0.975,0.984,0.928,1.01,1.02,0.817,0.906,0.927
CC(C)(C)c1ccc(CSc2cnn(C(C)(C)C)c(=O)c2Cl)cc1,0.998,1,1.01,1.02,1.02,1.01,1.13,1.04,1.06,0.802
CC1(C)C(C=C(Cl)Cl)C1C(=O)OC(C#N)c1ccc(F)c(Oc2ccccc2)c1 (stereo not given),1.04,1.22,1.02,1.02,0.964,1.03,1.03,1.06,0.994,1.03
CCNc1nc(Cl)nc(NC(C)C)n1,0.944,0.917,0.95,0.996,0.956,1.01,0.945,0.995,0.928,1.02
O=C1c2ccccc2C(=O)N1SC(Cl)(Cl)Cl,1.04,1.05,0.992,1.01,1.01,1.06,1.16,1.01,0.947,0.999
O=C(Nc1ccccc1-c1ccc(Cl)cc1)c1cccnc1Cl,0.978,0.948,0.972,1,0.986,0.998,0.959,0.665,0.971,0.958
C[C@@H]1[C@@H](c2ccc(Cl)cc2)SC(=O)N1C(=O)NC1CCCCC1,0.994,0.933,0.976,1.02,1,1.05,1.13,0.964,1,0.987
O=C(O)CNCP(=O)(O)O,0.991,0.996,0.994,1.05,0.979,1,1.1,1.03,1.01,1.02
